ELG1 repair inh = blocks ELG1-dependent DNA repair in HEK293T cells; Potency, µM (titrated, usually from 46.1 µM), for inactives: top-dose activity change, negative = inhibition, usual class: inhibitors; 330,000 compounds, 2.3% hits; HEK293T ELG1-luciferase reporter, luminescence, 16 h; DNA damage induced by 5-fluorouridine; further: on the % scale 0 is the no-effect control and ±100 the full control effect; nearly all actives have a fitted effect of over 55% in size
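Overnight (16 hr) co-exposure of 2,000 cells/well to 5-fluorouridine and compound at 37 °C preceded detection. Luciferase was quantified via ONE-Glo luminescence; loss of signal denotes inhibition.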
A549 tox = A549 cytotoxicity, counter-screen for Nrf2 inhibitors | A549 ARE-Fluc cells, CellTiter-Fluor viability, 18-24 h | Potency, µM (series often up to 46 µM), for the others: at the highest dose activity change, negative = cytotoxicity, usual class: inhibitors | 390,000 compounds, 0.16% hits | AID 504648; further: on the % scale 0 is the no-effect control and ±100 the full control effect
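Cytotoxicity counterscreen: CellTiter-Fluor fluorescence was measured in A549 ARE_Fluc cells after 18-24 h of compound exposure in a concentration series. The subsequent BugLite luminescent read reports ARE-luciferase activity.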
mIDH1 inhibitor = blocks human mutant IDH1 R132H enzyme; AID 602179; IDH1-R132H enzyme, NADPH consumption, diaphorase/resazurin fluorescence; O75874; 390,000 compounds, 0.093% hits; Potency, µM (top dose mostly 76.6 µM), for inactives: top-dose activity change, negative = inhibition, most hits filed as inhibitors; further: on the % scale 0 is the no-effect control and ±100 the full control effect; nearly all actives have a fitted effect of over 65% in size
Target sequence (O75874 whole entry R132H, stated change not applied): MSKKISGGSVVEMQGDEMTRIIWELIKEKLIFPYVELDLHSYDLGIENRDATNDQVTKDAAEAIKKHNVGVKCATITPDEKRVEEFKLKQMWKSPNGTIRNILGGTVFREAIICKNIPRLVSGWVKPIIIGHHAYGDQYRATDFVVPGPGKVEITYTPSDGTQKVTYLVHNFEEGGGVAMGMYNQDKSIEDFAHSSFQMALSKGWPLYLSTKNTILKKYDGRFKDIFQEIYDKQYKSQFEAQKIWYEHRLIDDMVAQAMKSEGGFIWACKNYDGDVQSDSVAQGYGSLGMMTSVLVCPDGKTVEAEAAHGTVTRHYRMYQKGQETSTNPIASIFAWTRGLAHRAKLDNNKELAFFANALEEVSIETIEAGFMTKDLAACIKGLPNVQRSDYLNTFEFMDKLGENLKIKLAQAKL
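IDH1-R132H (0.5 ug/mL dispensed) in pH 7.5 Tris buffer was preincubated 30 min with compound, then given a substrate mix of 0.016 mM NADPH and 2 mM alpha-KG for 80 min at room temperature; remaining NADPH was read by diaphorase/resazurin fluorescence.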
Nrf2 block = blocks Nrf2 signaling; AID 504444; 360,000 compounds, 2.1% hits; Potency, µM (titrated, usually from 46 µM), for inactives: at the highest dose activity change, negative = inhibition, usual class: inhibitors; A549 ARE-Fluc reporter, luciferase luminescence, 18-24 h; further: on the % scale 0 is the no-effect control and ±100 the full control effect; nearly all actives have a fitted effect of over 60% in size
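Nrf2 activity is the BugLite luminescence, read 15 min after reagent at room temperature, following CellTiter-Fluor cytotoxicity readout (30 min, 37C). Compound titrations were applied for 18-24 h to 5000 A549 ARE_Fluc cells/well in 5% FBS OPTI-MEM.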
Nrf2 activator = activates Nrf2 signaling | Potency, µM (doses to about 46.1 µM), for inactives: at the top dose activation, most hits filed as activators | AREc32 ARE-luciferase reporter (MCF7-derived line), luminescence, 24 h | 410,000 compounds, 0.31% hits; further: % of control where 0% means no effect; nearly all actives have a fitted effect of over 65% in size
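ARE-driven firefly luciferase activity in AREc32 cells measured after a 24 hr compound exposure at 37 deg C, using Steady-Glo reagent and a 30 min room-temperature hold.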
* = called active by the depositor; ? = inconclusive; nt = no result shown; [ ] = another dose, or the depositor's remark. This is a sample that favours compounds with a hit; in the whole collection about 3.8% have one here. The call rests on the fitted dose curve; in most records, active means well fitted curve in the direction sought with a large enough effect; inconclusive means small, poorly fitted or top-dose-only effect, or another doubt; inactive means no such curve, though single readings can be large; an effect the other way counts as inactive or inconclusive. Potency means the concentration at half of the fitted maximal effect.

SMILES	ELG1 repair inh	A549 tox	mIDH1 inhibitor	Nrf2 block	Nrf2 activator
COc1ccc(-c2cc(C(F)(F)F)nc(SCC(=O)NCc3ccco3)n2)cc1OC	23.1µM*	-0.2%	9.6%	-0.5%	5.4%
O=C(OCC#CCSc1nnc(-c2cccc3ccccc23)o1)c1ccc(C(F)(F)F)cc1	nt	-5.5%	nt	1.0%	nt
CCOc1ccc(NC(=O)CCCn2c(C)c3cnn(-c4ccccc4)c(=O)c3c2C)cc1	nt	-0.8%	0.0%	23.7%	-1.6%
CN(C)/C=C1\N=C(c2ccccc2)OC1=O	23.3%	0.0%	-7.2%	28.3%	-0.3%
Cc1ccc(S(=O)(=O)N2CCCCC2)cc1NC(=O)Cc1cccs1	0.0%	0.8%	0.1%	12.3%	-0.2%
COc1ccccc1N(CC(=O)Nc1ccc(Cc2ccncc2)cc1)S(=O)(=O)c1ccccc1	18.3µM*	-13.1%	9.8%	?	1.0%
CCCCCOc1ccc(NC(=O)C(=O)NCCCn2ccnc2)cc1	?	-0.5%	2.4%	9.2µM*	-0.1%
CC(C)(C)c1ccc(OCC(=O)N(Cc2ccco2)Cc2ccccc2F)cc1	nt	0.2%	-0.5%	?	-0.6%
Cc1cc2c(s1)c1cnn(Cc3ccc(OC(F)F)cc3)c(=O)c1n2C	nt	-4.9%	nt	-8.8%	nt
O=C(NCc1cccc(F)c1)c1ccc(CN2CC(=O)N3CCCCC3C2=O)cc1 (stereo not given)	nt	-1.3%	0.9%	25.5%	2.0%
CCc1ccc(CN2CCCC(C(=O)Nc3ccc(-c4cscn4)cc3)C2)o1 (stereo not given)	-16.2%	3.0%	-1.1%	-13.6%	-0.4%
O=C(C1CCCN(c2ncnc3c2nc2n3CCCCC2)C1)N1CCN(c2cccc(Cl)c2)CC1 (stereo not given)	8.2µM*	2.4%	-4.3%	3.8%	-2.3%
CCCn1c(N)c(C(=O)COC(=O)c2c(C)noc2C)c(=O)n(C)c1=O	23.1µM*	0.3%	1.5%	-4.8%	-0.1%
O=C(Nc1nncs1)c1cccc(S(=O)(=O)N2CCc3ccccc32)c1	3.7%	-9.7%	-9.0%	?	-0.7%
COc1ccccc1CCNC(=O)c1ccc(NC(=O)N2CC(C)Sc3ccccc32)cc1 (stereo not given)	nt	0.2%	-10.0%	20.6µM*	0.9%
COc1ccc(Cn2ncc3c4sc(C)cc4n(C)c3c2=O)cc1F	nt	-1.8%	nt	2.9%	nt
CCOC(=O)C(Cc1c[nH]c2ccc([N+](=O)[O-])cc12)(NC(C)=O)C(=O)OCC	nt	-5.9%	3.7%	-0.1%	0.4%
COc1cc(-c2nnc(-c3cc(OC)c(OC)c(OC)c3)o2)cc(OC)c1OC	8.2µM*	14.1%	0.0%	nt	-0.5%
O=C(CCN1N=C(c2ccccc2)CCC1=O)NCC1COc2ccccc2O1 (stereo not given)	?	5.4%	1.2%	2.4%	-0.1%
CCN(CC)CCNC(=O)c1sc2ncccc2c1-n1cccc1	nt	4.7%	-1.1%	nt	1.2%
CCN(CC)S(=O)(=O)c1ccc(C(=O)NCCSc2c(-c3ccc(C)cc3)[nH]c3ccccc23)cc1	nt	2.0%	-9.1%	-23.0%[9.27 µM]	5.4%
CCCCN(c1ccccc1)S(=O)(=O)c1cc2c3c(c1)C(C)C(=O)N3CCC2 (stereo not given)	nt	-15.9%	-12.0%	nt	-0.9%
O=[N+]([O-])c1cc(S(=O)(=O)Nc2ccccc2)ccc1NCc1ccccc1	-12.5%	0.5%	3.0%	-0.6%	2.0%
O=C(O)COc1ccc(-c2nccc(-c3ccccn3)n2)cc1	?	-0.9%	8.9%	2.06µM*	-1.3%
COc1ccc(OCC(=O)N(Cc2cccc(OC)c2)C2CCS(=O)(=O)C2)cc1 (stereo not given)	nt	-6.3%	9.1%	9.2%	0.0%
SMILES	ELG1 repair inh	A549 tox	mIDH1 inhibitor	Nrf2 block	Nrf2 activator
COc1ccc(OC)c(N(CC(=O)NCC2CCCO2)S(=O)(=O)c2ccccc2)c1 (stereo not given)	10.3%	0.8%	2.9%	4.5%	-0.1%
O=C(NCc1ccccc1)c1cc2sccc2n1Cc1ccc(Cl)cc1	nt	-0.7%	-1.0%	-6.4%	-1.3%
COc1cc(OC)c2c(c1)C(=O)OC2c1cc(OC)c(OC)cc1C (stereo not given)	nt	-2.2%	nt	-12.2%	nt
COc1ccccc1Nc1ncc2c(n1)CCN(CC(C)C)C2	nt	-4.1%	nt	nt	1.2%
Cc1nc(NCCc2ccc(S(N)(=O)=O)cc2)c2c(C)c(C)sc2n1	13µM*	5.6%	2.9%	?	1.8%
NS(=O)(=O)c1ccc(N=Nc2c[nH]c(=O)c(O)c2)cc1	-4.0%	23.1µM*	22.5%	-21.0%	23.7%
CC(C(=O)c1ccc(-c2ccccc2)cc1)[n+]1ccccc1 (stereo not given)	2.7%	?	-5.0%	7.31µM*	2.3%
COc1ccc(-c2csc(NC(=O)CSCc3c(C)noc3C)n2)c(OC)c1	?	-14.7%	-1.6%	16.4µM*	5.7%
CNc1ccc(Br)cc(C(=O)/C=C/c2cccc(Cl)c2Cl)c1=O	0.0%	-1.2%	7.4%	0.0%	7.94µM*
COc1ccc([C@H]2CC(=O)C=C(c3cccc(Br)c3)C2)cc1OC	18.3µM*	-9.3%	0.0%	-22.0%	-0.1%
COc1ccc(C(=O)OC(C)C(=O)NC(C)CCc2ccccc2)cc1OC (stereo not given)	-15.0%	-1.7%	-7.2%	?	0.5%
O=C1C=C(C#Cc2ccccc2)C[C@@H](c2ccc(F)cc2)C1	nt	nt	3.5%	nt	8.91µM*
O=C(CSC1=Nc2ccccc2C2=NC(CCC(=O)NC3CCCCC3)C(=O)N12)Nc1cccc(Cl)c1 (stereo not given)	nt	?	0.0%	?	2.6%
CCOC(=O)c1cccc(NC(=O)c2cc3ccccn3n2)c1	nt	1.5%	0.4%	?	-3.1%
COc1cccc(-c2nc(CS(=O)(=O)CC(=O)NCCc3ccc(OC)cc3OC)c(C)o2)c1	23.1µM*	-3.5%	-4.6%	?	0.4%
CC(=O)c1ccccc1S(=O)(=O)N1CCN(c2nc(-c3cccs3)nc3ccccc23)CC1	nt	2.5%	nt	-20.1%	nt
Cc1cc(Nc2cccc(C(F)(F)F)c2)nc2ccc(NC(=O)c3cccnc3)cc12	nt	?	-5.3%	20.6µM*	-4.6%
CC1CCN(C(=O)Nc2ccc3nc(-c4ccco4)c(-c4ccco4)nc3c2)CC1	nt	-11.6%	nt	?	nt
O=c1c2c(nc3c(-c4cccc5ccccc45)c[nH]n13)CCC2	-0.4%	5.1%	-0.3%	-18.1%	-0.3%
O=C(CSc1nc(-c2ccco2)cc(C(F)(F)F)n1)Nc1ccc(C(=O)N2CCCCC2)cc1	4.61µM*	-15.9%	5.5%	23.1µM*	0.0%
CN(Cc1ccc(Cl)c(Cl)c1)C(=O)C1=CC=CN2CCS(=O)(=O)N=C12	-1.3%	-4.4%	10.7%	8.2µM*	0.1%
CCOC(=O)c1ccc(NC(=O)c2nc[nH]c2C(=O)NCCCCNC(=O)c2[nH]cnc2C(=O)Nc2ccc(C(=O)OCC)cc2)cc1	?	1.1%	-9.5%	-22.0%	1.1%

Compound activity (PubChem BioAssay)
